Here are results for 4 compounds from PubChem BioAssay.

“And” between values parts separate entries of the source, which are not always exact repeats. Equal entries are not always repeated. The source made the active and inactive calls.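 Rule for the calls, unless noted: active = compounds whose cell count with miR-34 switched on is under 0.7 times the count with it off; inactive = the rest.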

A short description of assay [1]: Wnt pathway potentiators raising nuclear beta-catenin – imaging, WNT3A-conditioned medium, mouse C2C12, NPC library, primary screen (AID 1117326; in the data active = nuclear beta-catenin stimulation mostly above about 4.2%, no sharp cut-off; inactive = mostly below about 10%). The note with it: stronger effect = higher value.
Assay [2] is described as follows: stimulators of insulin release from INS-1E, primary screen, cell-based, 5 mM glucose, NPC library (AID 1117329;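 active = compound raises insulin release from rat beta cells at 5 mM glucose, no numeric limit stated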). The note with it: rat INS-1E insulin secretion, at 10 µM, stronger effect = higher value.
A short description of assay [3]: growth inhibition of GSK3B-pretreated HCT116 cells – cell-based, CellTiter-Glo, 0.2 to 20 µM (AID 1117336;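 active = compounds lowering colon cancer cell viability after pretreatment blocking the GSK3B kinase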). The note with it: HCT116 viability after GSK3B inhibitor, at 20 µM, stronger effect = higher value. (ATP-based viability assays read luminescence as a measure of living cells.)
Assay [4] in a line: inhibition of endothelial tube formation, primary screen, imaging, VEGF stimulated, CD31 staining, tube area, NPC library (AID 1117340;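 active = compound that reduces growth-factor-driven endothelial tube area in a mixed cell culture, no cutoff stated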). The conditions noted are these: VEGF-stimulated ADSC/ECFC co-culture, at 10 µM, stronger effect = higher value.
A short description of assay [5]: GLP1 release stimulators, primary, NCI-H716, NPC library (AID 1117341;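 active = compound raises GLP1 secretion from the human gut endocrine cells, with no numeric limit stated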). The conditions noted are these: NCI-H716 cells, at 10 µM, stronger effect = higher value.
A short description of assay [6]: HCT116 colon cancer cell growth inhibition, primary screen, CellTiter-Glo luminescence, NPC library (AID 1117342;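 active = compounds that lower survival of HCT116 colon cancer cells in the luminescence readout, no numeric limit stated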). The conditions noted are these: at 20 µM (top of the series).
The nature of assay [7]: reduced SW480 viability measured with CellTiter-Glo, NPC library, primary (AID 1117343;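 active = compounds that lower viability of the colon cancer cells in the luminescence readout, with no numeric limit stated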). The conditions noted are these: CellTiter-Glo luminescence; at 20 µM (top of the series) unless noted.
Assay [8] can be described thus: NPC library primary testing for decreased DLD-1 cell viability via CellTiter-Glo (AID 1117346;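 active = compounds that lower survival of DLD-1 colon cancer cells in the luminescence readout, no cutoff given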). The conditions noted are these: DLD-1 viability, CellTiter-Glo luminescence; at 20 µM (top of the series).
Assay [9] in a line: EMT-state selective cytotoxicity in co-culture – imaging, PC-3E GFP, TEM4-18 mCherry, primary screen (AID 1345086;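 active = compounds killing one labelled cell type while sparing the other, by normalised counts and ratio limits, not self-fluorescent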;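 for all read-outs here: cells exposed to compound for 72 h before imaging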;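 for red/green cell ratio (normalised): normalised mesenchymal count divided by normalised epithelial count so high means epithelial killing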). The conditions noted are these: PC-3E GFP / TEM4-18 mCherry co-culture, imaging cell counts, at 1 µM; for red/green cell ratio (normalised): actives lie on both sides, counts scaled to control wells, 1 = unselective.
Assay [10] in a line: viability loss with induced miR-34 in A549 – imaging, A549 dox-inducible miR-34, nuclei and caspase counts, primary screen (AID 1347080). The note with it: A549 miR-34 inducible, Hoechst nuclei count, 48 h.
The nature of assay [11]: MELAS cybrid and Rieske KO viability enhancers – cell-based, MELAS cybrids, Rieske KO mouse fibroblasts, CellTiter-Glo, primary screen (AID 1508586;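 active = mean z-score across replicates of 1.96 or higher in either the MELAS or the Rieske mutant cell line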;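 note: z relative to plate mean and SD of compound and empty wells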). The conditions noted are these: low glucose.
Assay [12] deals with NAD(+) hydrolase SARM1 (Homo sapiens) (UniProt Q6SZW1). Description: blocking NAD cleavage by SARM1 SAM-TIR – cell lysate, NAD-Glo luminescence (AID 1508614;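 active = compound whose remaining NAD level is above about 45 nM, limit read from the data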;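 note: higher remaining NAD means stronger inhibition of SARM1 NADase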). The conditions noted are these: SAM-TIR HEK293T lysate NADase, at 1 µM, stronger effect = higher value.
Assay [13] is described as follows: P. berghei load reduction in hepatocytes – cell-based, HepG2, luciferase luminescence, HepG2 viability, primary screen (AID 624349; in the data active = parasite load remaining mostly below about 12%, no sharp cut-off; inactive = mostly above about 10%;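 note: 100% = mean of DMSO negative control wells on the same plate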). The note with it: P. berghei liver stage in HepG2, luciferase luminescence, concentration not given here; parasite load remaining: stronger effect = lower value; viability: measured here: HepG2 viability without parasites.
Assay [14] in a line: compounds altering viability of human ES cells (AID 493140; call rule not given here;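 note: cells exposed to compounds for four days before counting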). The conditions noted are these: human embryonic stem cell survival screen; stronger effect = higher value.
The mark [15] stands for this setting: measured here: epithelial PC-3E GFP cell survival.
The mark [16] stands for this setting: measured here: mesenchymal TEM4-18 mCherry cell survival.
The mark [17] stands for this setting: stronger effect = lower value, cell number ratio, induced over uninduced.
[18] abbreviates: measured here: relative caspase fold change +Dox/-Dox.
Setting [19] is: measured here: total cells with miR-34 induction, stronger effect = lower value.
Setting [20] is: measured here: total cells without miR-34 induction.
Setting [21] is: MELAS cybrid survival, CellTiter-Glo 48 h, stronger effect = higher value.
The mark [22] stands for this setting: Rieske KO mouse fibroblast survival, CellTiter-Glo 72 h.

NAD(+) hydrolase SARM1 (Homo sapiens), sequence (Q6SZW1 whole entry, looked up): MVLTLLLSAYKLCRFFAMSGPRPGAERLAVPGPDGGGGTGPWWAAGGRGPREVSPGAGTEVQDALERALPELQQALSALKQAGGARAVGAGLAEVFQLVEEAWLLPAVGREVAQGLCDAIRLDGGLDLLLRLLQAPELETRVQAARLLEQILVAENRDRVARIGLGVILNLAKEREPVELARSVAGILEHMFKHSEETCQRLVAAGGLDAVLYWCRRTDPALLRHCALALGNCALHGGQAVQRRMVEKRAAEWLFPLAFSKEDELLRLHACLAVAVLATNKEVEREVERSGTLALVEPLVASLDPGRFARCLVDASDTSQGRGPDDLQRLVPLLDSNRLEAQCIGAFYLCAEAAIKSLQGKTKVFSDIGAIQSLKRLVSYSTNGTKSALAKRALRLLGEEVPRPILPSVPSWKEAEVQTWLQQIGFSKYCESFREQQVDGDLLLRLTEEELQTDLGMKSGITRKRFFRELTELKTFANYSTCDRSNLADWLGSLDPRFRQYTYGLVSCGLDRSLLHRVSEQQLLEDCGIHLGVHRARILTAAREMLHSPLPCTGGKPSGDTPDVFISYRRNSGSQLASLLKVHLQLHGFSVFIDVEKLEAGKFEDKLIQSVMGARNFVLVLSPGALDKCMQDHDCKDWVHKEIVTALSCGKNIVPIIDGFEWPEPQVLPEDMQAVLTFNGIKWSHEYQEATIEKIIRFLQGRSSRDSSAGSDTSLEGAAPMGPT

Consider `CC(=O)Nc1ncc([N+](=O)[O-])s1`, for which the nuclear beta-catenin stimulation in [1] (at 10 µM) is -0.3% (inactive); in assay [1] (stimulation, at 2 µM), 0.5%. For the same compound, in [2], the insulin secretion stimulation was -2.2% (inactive). Moreover, the viability decrease in assay [3] is 4.2% (inactive). Moreover, in [4], the tube area decrease is 5.9% (inactive). In addition, the GLP1 secretion stimulation in assay [5] was -1.7% (inactive). Also, in assay [6], the inhibition of viability is 12% (inactive). In addition, the viability decrease (inhibition) is 9.6% (inactive) in [7] and 13.5% (inactive) in assay [8]. Besides, in assay [9], the red/green cell ratio (normalised) is 1.12 (inactive). The normalised cell number in assay [9] (setting [15]) was 0.93; in [9] (setting [16]) it was 1.04. The fold change was 0.863 (inactive) and 0.891 (inactive) in [10] (setting [17]); 1.13 and 1.04 in [10] (setting [18]). Also, the cell count was 8350 and 8950 in [10] (setting [19]); 9670 and 10000 in [10] (setting [20]). Besides, the z-score in assay [11] (setting [21]) was -0.179 (inactive); in assay [11] (setting [22]), -0.168. Further, the remaining NAD in assay [12] is 10 nM (inactive).
As usually defined, the viability is a read-out of living cells in per cent, often relative to untreated cells. Turning to `O=C(Oc1cccc2cccnc12)c1ccccc1`, the parasite load remaining in assay [13] was 41.2% (inactive). Moreover, the viability in [13] was 102%. The nuclear beta-catenin stimulation in [1] (at 10 µM) is 19.8% (inactive); in assay [1] (stimulation, at 2 µM), 0.5%. For the same compound, the insulin secretion stimulation in assay [2] was -2.2% (inactive). For the same compound, the viability decrease in assay [3] was 23.6% (inactive). Further, the tube area decrease in assay [4] was -21.4% (inactive). For the same compound, the GLP1 secretion stimulation in [5] is 0.9% (inactive). In addition, the inhibition of viability in assay [6] was 27.1% (inactive). Moreover, the figures for the viability decrease (inhibition) in assay [7] and in assay [8] were 22.8% [at 2 µM] (inactive) and -5.55% (inactive), respectively. In addition, the red/green cell ratio (normalised) in assay [9] is 1 (inactive). Moreover, the normalised cell number in [9] (setting [15]) turned out to be 1.14; in assay [9] (setting [16]), 1.13. The values for the fold change in [10] (setting [17]) and in assay [10] (setting [18]) were 0.805 (inactive) and 5.26, respectively. Moreover, the figures for the cell count in assay [10] (setting [19]) and in assay [10] (setting [20]) were 10400 and 12900, respectively. Moreover, the z-score in assay [11] (setting [21]) is 0.276 (inactive); in assay [11] (setting [22]) it was 0.498. Also, the remaining NAD in [12] is 10 nM (inactive).
Turning to `CC[N+](CC)(CC(=O)Nc1c(C)cccc1C)Cc1ccccc1`, the parasite load remaining in assay [13] was 117% (inactive) and 51.1% (inactive). Also, the viability in [13] was 146% and 98%. Further, the nuclear beta-catenin stimulation in assay [1] (at 10 µM) is -0.3% (inactive); in assay [1] (stimulation, at 2 µM), 6.8%. Further, the insulin secretion stimulation in [2] was -0.4% (inactive). Besides, the viability decrease in assay [3] was -6.6% (inactive). Moreover, the tube area decrease in assay [4] is -5.6% (inactive). Besides, the GLP1 secretion stimulation in [5] is 1.3% (inactive). In assay [6], the inhibition of viability was -21.2% (inactive). Also, the figures for the viability decrease (inhibition) in assay [7] and in [8] were 14.9% (inactive) and -2.15% (inactive), respectively. Further, the red/green cell ratio (normalised) in assay [9] was 1.59 (inactive). In addition, the values for the normalised cell number in assay [9] (setting [15]) and in assay [9] (setting [16]) were 1.01 and 1.61, respectively. For the same compound, the fold change in [10] (setting [17]) is 0.914 (inactive) and 0.932 (inactive); in assay [10] (setting [18]) it was 0.77 and 5.58. For the same compound, the cell count in [10] (setting [19]) is 8020 and 13200; in [10] (setting [20]), 8770 and 14200. The figures for the z-score in assay [11] (setting [21]) and in [11] (setting [22]) were -0.589 (inactive) and -0.906, respectively. Further, the remaining NAD in assay [12] was 10 nM (inactive).
For the compound `Cc1ncc(CO)c(CO)c1O`, the survival in assay [14] was 7.67 (inactive). The parasite load remaining in assay [13] is 121% (inactive) and 68.6% (inactive) and 52.2% (inactive). Further, the viability in [13] was 108% and 75.6% and 94.6%. The nuclear beta-catenin stimulation is 0.1% (inactive) in assay [1] (at 10 µM) and 0.9% in [1] (stimulation, at 2 µM). Further, the insulin secretion stimulation in [2] is -1.8% (inactive). Further, in assay [3], the viability decrease is 4.5% (inactive). Moreover, in assay [4], the tube area decrease is -14.1% (inactive). For the same compound, the GLP1 secretion stimulation in [5] is 3.1% (inactive). In addition, the inhibition of viability in assay [6] was -18.3% (inactive). Moreover, the values for the viability decrease (inhibition) in [7] and in assay [8] were 23.7% (inactive) and 3.95% (inactive), respectively. Besides, the red/green cell ratio (normalised) in [9] was 0.91 (inactive). The normalised cell number in assay [9] (setting [15]) stood at 1.07; in [9] (setting [16]), 0.97. In addition, the fold change in [10] (setting [17]) was 0.859 (inactive) and 0.971 (inactive) and 0.904 (inactive); in assay [10] (setting [18]), 1.28 and 0.606 and 6.28. In addition, the cell count is 9040 and 7900 and 12400 in assay [10] (setting [19]); 10500 and 8140 and 13700 in assay [10] (setting [20]). Further, the z-score in [11] (setting [21]) was -0.22 (inactive) and 0.248 (inactive); in assay [11] (setting [22]), -0.0864 and 0.109. The remaining NAD in assay [12] was 10 nM (inactive).
